Source: paper PMC5540273 (PLoS ONE, 2017)

Assays:
Conditions in all cases: concentration: 1 μM,replicates: in singlicate; n = 1
ERK1 = tested on: T1, ERK1
T1 construct: gene MAPK3

ERK2 = tested on: T2, ERK2
T2 construct: gene MAPK1

ERK3 = tested on: T3, ERK3
T3 construct: gene MAPK6

ERK4 = tested on: T4, ERK4
T4 construct: gene MAPK4

ERK5 = tested on: T5, ERK5
T5 construct: gene MAPK7

ERK8 = tested on: T6, ERK8
T6 construct: gene MAPK15

ERN1 = tested on: ERN1
FAK = tested on: T7, FAK
T7 construct: gene PTK2

FER = tested on: FER
FES = tested on: FES
FGFR1 = tested on: FGFR1
FGFR2 = tested on: FGFR2
FGFR3 = tested on: FGFR3
FGFR4 = tested on: FGFR4
FGR = tested on: FGR
FLT1 = tested on: FLT1
FLT3-autoinhibited = tested on: FLT3-autoinhibited
FLT3 = tested on: FLT3
FLT4 = tested on: FLT4
FRK = tested on: FRK
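Note: KINOMEscan kinase panel screen.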

SMILES	%Inh (ERK1)	%Inh (ERK2)	%Inh (ERK3)	%Inh (ERK4)	%Inh (ERK5)	%Inh (ERK8)	%Inh (ERN1)	%Inh (FAK)	%Inh (FER)	%Inh (FES)	%Inh (FGFR1)	%Inh (FGFR2)	%Inh (FGFR3)	%Inh (FGFR4)	%Inh (FGR)	%Inh (FLT1)	%Inh (FLT3-autoinhibited)	%Inh (FLT3)	%Inh (FLT4)	%Inh (FRK)
OCCn1cc(-c2cnc3nnn(Cc4ccc5ncccc5c4)c3n2)cn1	0%	0%	0%	18%	3%	9%	0%	0%	0%	0%	0%	0%	0%	0%	5%	0%	0%	0%	0%	0%
CS(=O)(=O)Nc1ccc(-c2ccnc3[nH]ccc23)cc1 [GSK993273]	0%	0%	0%	13%	0%	0%	25%	0%	16%	0%	29%	20%	4%	8%	16%	56%	10%	74%	28%	0%
Cn1ccc2ncnc(Oc3ccc(NC(=O)Nc4cccc(C(F)(F)F)c4)c(Cl)c3)c21	0%	18%	0%	10%	12%	11%	15%	41%	0%	9%	–	10%	0%	14%	5%	99.6%	0%	84%	99.9%	94.9%
O=C(Nc1ccccc1)c1cccc(Oc2ccc3nccn3n2)c1	0%	0%	0%	77%	0%	0%	22%	0%	2%	6%	41%	19%	20%	0%	10%	79%	16%	0%	5%	0%
CC(C(=O)NC1CCN(c2ccnc(Nc3ccc(F)cc3)n2)C1)c1ccc(Cl)cc1 (stereo not shown) [GSK1379713]	0%	0%	0%	0%	0%	0%	0%	0%	46%	1%	0%	11%	9%	0%	0%	33%	0%	8%	0%	0%
Cn1ccc2ncnc(Oc3ccc(NC(=O)Nc4cncc(C(F)(F)F)c4)c(Cl)c3)c21	0%	0%	0%	0%	0%	0%	0%	0%	0%	0%	–	0%	0%	0%	0%	94.5%	0%	95.7%	99.7%	72%
CCNCC(Cc1ccccc1)NC(=O)c1cc(Br)c(-c2ccnc3[nH]ccc23)s1.Cl.Cl (stereo not shown) [GSK1383280]	19%	0%	4%	32%	0%	3%	12%	2%	0%	0%	88%	81%	61%	68%	22%	54%	9%	69%	49%	17%
COc1cc2ncn(-c3cc(OCC4CCCCC4)c(C(N)=O)s3)c2cc1OC [GSK204559]	6%	2%	18%	4%	0%	2%	8%	0%	23%	8%	26%	3%	12%	9%	29%	44%	0%	0%	66%	4%
CCOC(=O)N1CCC(n2cnc(-c3ccc(F)cc3)c2-c2ccnc(N)n2)CC1 [SB-219952]	0%	0%	0%	8%	0%	0%	19%	0%	20%	0%	0%	12%	12%	0%	0%	33%	14%	24%	0%	2%
